Reference: the supplement of paper PMC6897291
Values joined by “and” are separate entries in the source; they are usually repeats but may differ in a detail not shown here. Equal values may be shown once. Where a name gives a salt, the structure may show the parent alone.

Columns and labels:
RIVA [1] = experiment: growth inhibition by drug alone (1 - RLU/untreated control) (fraction); higher = stronger inhibition; conditions: 177Lu-lilotomab satetraxetan 0 ug/ml
Summary of the method: (§1)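 Compound doses on the pre-printed Selleck Cambridge Cancer Compound library plates were 10/100 nM for RIVA cells and 10/1,000 nM for U-2932 cells, seeded at 3,000 cells/well. Before seeding, cells were washed after 18 h with or without a radiolabelled anti-CD37 antibody conjugate (~600 MBq/mg; 0.5 µg/ml RIVA, 1 µg/ml U-2932). Growth inhibition was derived from RealTime-Glo luminescence relative to untreated no-drug control wells. Readings were taken daily starting on day 3, each after 1 h at 37°C, and each well's RLU was divided by the mean of 48 such wells per plate and subtracted from 1.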

U-2932 [2] = experiment: growth inhibition by drug plus 177Lu-lilotomab satetraxetan (1 - RLU/untreated control) (fraction); higher = stronger inhibition; conditions: 177Lu-lilotomab satetraxetan 1 ug/ml
Summary of the method: as §1

RIVA [3] = experiment: as above; conditions: 177Lu-lilotomab satetraxetan 0.5 ug/ml
Summary of the method: as §1

U-2932 [4] = experiment: growth inhibition by drug alone (1 - RLU/untreated control) (fraction); higher = stronger inhibition; conditions: 177Lu-lilotomab satetraxetan 0 ug/ml
Summary of the method: as §1

SMILES	growth inhibition by drug alone (RIVA [1]; 10 nM, time (day): 3)	growth inhibition by drug alone (RIVA [1]; 10 nM, time (day): 4)	growth inhibition by drug alone (RIVA [1]; 10 nM, time (day): 5)	growth inhibition by drug alone (RIVA [1]; 10 nM, time (day): 6)	growth inhibition by drug alone (RIVA [1]; 100 nM, time (day): 3)	growth inhibition by drug alone (RIVA [1]; 100 nM, time (day): 4)	growth inhibition by drug alone (RIVA [1]; 100 nM, time (day): 5)	growth inhibition by drug alone (RIVA [1]; 100 nM, time (day): 6)	growth inhibition by drug plus 177Lu-lilotomab satetraxetan (U-2932 [2]; 10 nM, time (day): 3)	growth inhibition by drug plus 177Lu-lilotomab satetraxetan (U-2932 [2]; 10 nM, time (day): 4)	growth inhibition by drug plus 177Lu-lilotomab satetraxetan (U-2932 [2]; 10 nM, time (day): 5)	growth inhibition by drug plus 177Lu-lilotomab satetraxetan (U-2932 [2]; 10 nM, time (day): 6)	growth inhibition by drug plus 177Lu-lilotomab satetraxetan (U-2932 [2]; 1000 nM, time (day): 3)	growth inhibition by drug plus 177Lu-lilotomab satetraxetan (U-2932 [2]; 1000 nM, time (day): 4)	growth inhibition by drug plus 177Lu-lilotomab satetraxetan (U-2932 [2]; 1000 nM, time (day): 5)	growth inhibition by drug plus 177Lu-lilotomab satetraxetan (U-2932 [2]; 1000 nM, time (day): 6)	growth inhibition by drug plus 177Lu-lilotomab satetraxetan (RIVA [3]; 10 nM, time (day): 3)	growth inhibition by drug plus 177Lu-lilotomab satetraxetan (RIVA [3]; 10 nM, time (day): 4)	growth inhibition by drug plus 177Lu-lilotomab satetraxetan (RIVA [3]; 10 nM, time (day): 5)	growth inhibition by drug plus 177Lu-lilotomab satetraxetan (RIVA [3]; 10 nM, time (day): 6)	growth inhibition by drug plus 177Lu-lilotomab satetraxetan (RIVA [3]; 100 nM, time (day): 3)	growth inhibition by drug plus 177Lu-lilotomab satetraxetan (RIVA [3]; 100 nM, time (day): 4)	growth inhibition by drug plus 177Lu-lilotomab satetraxetan (RIVA [3]; 100 nM, time (day): 5)	growth inhibition by drug plus 177Lu-lilotomab satetraxetan (RIVA [3]; 100 nM, time (day): 6)	growth inhibition by drug alone (U-2932 [4]; 1000 nM, time (day): 5)	growth inhibition by drug alone (U-2932 [4]; 10 nM, time (day): 3)	growth inhibition by drug alone (U-2932 [4]; 10 nM, time (day): 4)	growth inhibition by drug alone (U-2932 [4]; 10 nM, time (day): 5)	growth inhibition by drug alone (U-2932 [4]; 10 nM, time (day): 6)	growth inhibition by drug alone (U-2932 [4]; 1000 nM, time (day): 3)	growth inhibition by drug alone (U-2932 [4]; 1000 nM, time (day): 4)	growth inhibition by drug alone (U-2932 [4]; 1000 nM, time (day): 6)
COc1cc2c(cc1O)CC[C@@H]1[C@@H]2CC[C@]2(C)[C@@H](O)CC[C@@H]12 [2-Methoxyestradiol]	-0.258	-0.3	-0.405	-0.422	-0.594	-0.529	-0.534	-0.63	-0.116	-0.0531	0.00475	0.11	0.704	0.761	0.783	0.814	–	–	–	–	–	–	–	–	–	–	–	–	–	–	–	–
COc1c(C)c2c(c(O)c1C/C=C(\C)CCC(=O)OCCN1CCOCC1)C(=O)OC2 [Mycophenolate mofetil (CellCept)]	0.15	0.0186	-0.0505	-0.245	0.284	0.214	0.154	0.0335	0.0524	0.064	0.0624	0.115	0.826	0.893	0.89	0.878	0.413	0.511	0.534	0.55	0.554	0.581	0.583	0.539	–	–	–	–	–	–	–	–
C[C@@H]1CCN(C(=O)CC#N)C[C@@H]1N(C)c1ncnc2[nH]ccc12	–	–	–	-0.145 and -0.158	–	–	–	-0.23 and -0.152	-0.0798 and -0.0527	–	–	–	-0.1 and -0.107	–	–	–	0.396 and 0.421	0.461 and 0.516	0.484 and 0.536	0.5 and 0.538	0.367 and 0.379	0.424 and 0.434	0.412 and 0.435	0.396 and 0.419	-0.0604 and -0.0478	–	–	–	–	–	–	–
O=c1cc(N2CCOCC2)oc2c(-c3cccc4c3sc3ccccc34)cccc12	0.21	0.183	0.173	-0.0317	-0.363	-0.241	-0.261	-0.43	0.0719	0.131	0.166	0.2	0.312	0.318	0.34	0.421	0.597	0.621	0.62	0.635	0.447	0.499	0.523	0.529	–	–	–	–	–	–	–	–
CO[C@H]1C[C@@H]2CC[C@@H](C)[C@@](O)(O2)C(=O)C(=O)N2CCCC[C@H]2C(=O)O[C@H]([C@H](C)C[C@@H]2CC[C@@H](OC(=O)C(C)(CO)CO)[C@H](OC)C2)CC(=O)[C@H](C)/C=C(\C)[C@@H](O)[C@@H](OC)C(=O)[C@H](C)C[C@H](C)/C=C/C=C/C=C/1C [Temsirolimus (Torisel)]	0.78	0.785	0.769	0.7	0.803	0.83	0.833	0.812	0.68	0.614	0.579	0.568	0.648	0.681	0.651	0.651	0.842	0.865	0.86	0.839	0.846	0.883	0.885	0.887	–	–	–	–	–	–	–	–
Cn1cc(-c2ccc3nnc(Sc4ccc5ncccc5c4)n3n2)cn1	0.0128	0.0644	0.0167	-0.227	-0.0367	0.0223	0.00017	-0.0611	0.0469	0.105	0.177	0.212	0.0614	0.085	0.142	0.222	0.61	0.637	0.638	0.635	0.458	0.538	0.561	0.584	–	–	–	–	–	–	–	–
CN(C)CCCCSC(=N)N	-0.0402	-0.0677	-0.106	-0.316	-0.0334	-0.0664	-0.0858	-0.22	0.0342	0.0372	0.0384	0.0444	-0.0939	0.0263	-0.0236	-0.0661	0.357	0.498	0.532	0.544	0.259	0.415	0.415	0.398	–	–	–	–	–	–	–	–
FC(F)c1nc2ccccc2n1-c1nc(N2CCOCC2)nc(N2CCOCC2)n1	0.208	0.164	0.161	0.106	0.823	0.782	0.766	0.718	0.0955	0.119	0.149	0.22	0.282	0.348	0.331	0.393	0.45	0.529	0.568	0.572	0.763	0.779	0.782	0.761	–	–	–	–	–	–	–	–
CCOc1cc2ncc(C#N)c(Nc3ccc(OCc4ccccn4)c(Cl)c3)c2cc1NC(=O)/C=C/CN(C)C [Neratinib (HKI-272)]	-0.145	-0.144	-0.165	-0.233	-0.0145	-0.0628	-0.098	-0.14	-0.0172	-0.00319	0.0327	0.194	-0.0673	0.003	0.00224	0.0815	0.358	0.498	0.529	0.541	0.367	0.422	0.425	0.419	–	–	–	–	–	–	–	–
COc1ccc2c(c1)CCC1C2CCC2(C)C(NCCCCCCN3C(=O)C=CC3=O)CCC12 (stereo not drawn)	-0.042	-0.062	-0.0736	-0.13	-0.374	-0.291	-0.321	-0.444	0.00613	0.0631	0.103	0.161	-0.0126	0.0436	0.0468	0.107	0.506	0.561	0.586	0.598	0.502	0.567	0.571	0.58	–	–	–	–	–	–	–	–
Cc1nc(Nc2ncc(C(=O)Nc3c(C)cccc3Cl)s2)cc(N2CCN(CCO)CC2)n1	0.376	0.323	0.282	0.128	0.779	0.826	0.856	0.867	-0.0537	-0.0412	-0.0107	0.0287	0.607	0.75	0.816	0.88	–	–	–	–	–	–	–	–	0.693	-0.00248	-0.0473	-0.15	-0.0827	0.487	0.65	0.752
COc1cc(Nc2ncc(F)c(Nc3ccc4c(n3)NC(=O)C(C)(C)O4)n2)cc(OC)c1OC [R406(free base)]	0.0167	-0.0293	-0.017	-0.0464	-0.368	-0.333	-0.353	-0.462	-0.0151	0.0369	0.0816	0.0813	0.069	0.0868	0.096	0.227	0.577	0.592	0.602	0.605	0.471	0.564	0.581	0.575	–	–	–	–	–	–	–	–
CO[C@H]1/C=C\C=C(/C)C(=O)NC2=CC(=O)C(NCCN(C)C)=C(C[C@@H](C)C[C@H](OC)[C@H](O)[C@@H](C)/C=C(\C)[C@@H]1OC(N)=O)C2=O [17-DMAG HCl (Alvespimycin)]	0.132	0.103	0.0633	-0.0974	0.922	0.953	0.961	0.96	0.0703	0.119	0.177	0.21	0.956	0.982	0.988	0.99	–	–	–	–	–	–	–	–	0.985	0.163	0.099	-0.033	-0.0727	0.944	0.979	0.986
NC(=O)c1ccc(-c2nc(-c3ccccn3)c(-c3ccc4c(c3)OCO4)[nH]2)cc1	0.151	0.132	0.0924	-0.233	-0.221	-0.199	-0.195	-0.245	0.0841	0.129	0.164	0.198	0.0479	0.102	0.125	0.211	–	–	–	–	–	–	–	–	-0.0548	0.107	0.0821	-0.071	-0.0929	0.0294	0.069	-0.0669
COc1ccc(C2=N[C@@H](c3ccc(Cl)cc3)[C@@H](c3ccc(Cl)cc3)N2C(=O)N2CCNC(=O)C2)c(OC(C)C)c1 [Nutlin-3]	-0.198	-0.261	-0.371	-0.533	-0.567	-0.492	-0.511	-0.69	-0.0474	0.00784	0.0366	0.0903	-0.00272	-0.0242	0.00355	0.11	–	–	–	–	–	–	–	–	-0.145	-0.04	-0.0423	-0.094	-0.287	-0.0802	-0.0948	-0.237
CCCCCCCc1ccc(CCc2cccc(O)c2C(=O)O)cc1	-0.000498	-0.0468	-0.0726	-0.153	-0.176	-0.164	-0.186	-0.241	-0.0136	0.0406	0.0811	0.11	0.0189	0.0723	0.084	0.179	0.588	0.59	0.619	0.624	0.545	0.607	0.62	0.624	–	–	–	–	–	–	–	–
COc1cc2nccc(Oc3ccc(NC(=O)C4(C(=O)Nc5ccc(F)cc5)CC4)cc3)c2cc1OC [XL-184 free base (Cabozantinib)]	0.0104	0.0385	-0.0535	-0.315	-0.233	-0.0966	-0.104	-0.224	0.0398	0.083	0.153	0.164	0.112	0.177	0.224	0.337	–	–	–	–	–	–	–	–	0.037	0.15	0.0841	-0.102	-0.0896	0.0853	0.105	-0.036
COc1cc([C@@H]2c3cc4c(cc3[C@@H](O[C@@H]3O[C@@H]5CO[C@@H](C)O[C@H]5[C@H](O)[C@H]3O)[C@H]3COC(=O)[C@H]23)OCO4)cc(OC)c1O [Etoposide (VP-16)]	-0.26	-0.276	-0.302	-0.423	-0.0322	0.0869	0.148	0.202	-0.108	-0.0574	-0.0473	0.0279	0.823	0.901	0.945	0.969	0.345	0.51	0.549	0.556	0.681	0.776	0.816	0.845	–	–	–	–	–	–	–	–
